The list is not random: actives were taken first. Their share in the collection is about 1.4%.
HNF4A DNA FP: change in binding of human HNF4 alpha to DNA; P41235; HNF4a-FITC DNA binding, fluorescence polarization, 1 h; activity change, % at 10 µM; 360,000 compounds, 0.3% hits; AID 1224865; in the data active = activity change above about 30%, passing the limit was not always enough
Target sequence (P41235 whole entry, looked up): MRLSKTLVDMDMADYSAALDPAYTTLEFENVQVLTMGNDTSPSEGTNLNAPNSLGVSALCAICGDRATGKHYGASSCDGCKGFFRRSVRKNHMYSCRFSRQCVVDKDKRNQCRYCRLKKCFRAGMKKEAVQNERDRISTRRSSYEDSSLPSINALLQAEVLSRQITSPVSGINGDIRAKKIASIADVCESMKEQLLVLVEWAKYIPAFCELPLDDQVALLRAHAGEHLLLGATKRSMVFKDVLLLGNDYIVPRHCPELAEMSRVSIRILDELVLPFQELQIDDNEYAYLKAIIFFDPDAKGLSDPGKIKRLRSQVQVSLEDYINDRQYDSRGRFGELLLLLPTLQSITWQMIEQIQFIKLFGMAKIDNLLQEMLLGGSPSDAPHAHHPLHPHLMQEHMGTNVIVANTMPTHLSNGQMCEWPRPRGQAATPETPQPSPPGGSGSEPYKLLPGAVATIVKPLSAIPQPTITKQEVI
CRFBP-R2 agonist: agonists of human CRF-binding protein/CRF-R2 receptor complex; HEK293 CRF-R2/CRF-BP, calcium dye fluorescence (FLIPR); percent of saturating CRF peptide response; activation, % at 13.2 µM; 350,000 compounds, 0.46% hits; AID 588473;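 active = activation of at least 50%, plus an integration ratio under a set limit after plate pattern correction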;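 also: plate controls were neutral control wells without compound for no effect and CRF at EC100 for full effect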
IDE act: IDE (human) activation, cell-based. activation, % at 5.96 µM. P14735. AID 493087. 340,000 compounds, 0.073% hits. HEK cells, FAbeta-B cleavage, fluorescence polarization; 0% vehicle, 100% cell-free pure enzyme wells;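 active = activation above the mean of all tested compounds plus 3 SD, set per screening campaign, cut at about 17% in these data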
IDE inh: cellular human IDE inhibition; P14735; HEK cells, FAbetaB cleavage, fluorescence polarization; inhibition, % at 5.59 µM; 320,000 compounds, 0.41% hits; AID 434962;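 active = percent inhibition above the average of all tested compounds plus 3 SD, set per screening campaign, cut at about 16% in these data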;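 also: IDE supplied by intact live HEK cells; FP after avidin binding of uncleaved biotin substrate so inhibition keeps polarization high; 0% = DMSO wells and 100% = 60 µM reference IDE inhibitor Ii1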
TPT1 inhibitor: inhibitors of Candida albicans tRNA 2'-phosphotransferase TPT1; 300,000 compounds, 0.81% hits; recombinant caTPT1, FP RNA substrate dephosphorylation; inhibition, % at 5 µM; AID 1962;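 active = inhibition above the mean of all tested compounds plus 3 SD, set per screening campaign, cut at about 24% in these data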;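 also: plate controls were DMSO alone for no effect and ferristatin control at 100 nM for full effect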
TPT1 inh confirm: TPT1 (C. albicans) inhibition, confirmation; shares compounds with TPT1 inhibitor; recombinant caTPT1, fluorescence polarization, RNase T1 coupled; inhibition, % at 5 µM; 2,400 compounds, 74% hits; AID 2149;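 active = inhibition above the primary screen limit, the mean inhibition of all tested compounds plus 3 SD, cut at about 25% in these data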
RNase T1 counter: RNase T1 inhibition in TPT1 counter-screen; shares compounds with TPT1 inhibitor; RNase T1 cleavage, fluorescence polarization, 1536-well; 2,400 compounds, 83% hits; AID 2153; inhibition, % at 5 µM;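 active = inhibition above the solvent-only control well mean plus 3 SD, limit set per screening run, cut at about 23% in these data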;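 also: plate controls were DMSO wells with enzyme for no effect and wells without RNase T1 for full effect; inhibitors block cleavage so intact labeled substrate keeps polarization high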
Target sequence (P00651 whole entry, looked up): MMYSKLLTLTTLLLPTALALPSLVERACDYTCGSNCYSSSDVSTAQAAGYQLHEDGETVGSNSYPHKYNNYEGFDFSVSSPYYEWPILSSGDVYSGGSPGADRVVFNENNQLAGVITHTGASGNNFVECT
Starred values were filed as active, the others as inactive; / = no result shown.

SMILES	HNF4A DNA FP	CRFBP-R2 agonist	IDE act	IDE inh	TPT1 inhibitor	TPT1 inh confirm	RNase T1 counter
COc1cc(N=Nc2cccc(S(N)(=O)=O)c2)c2ccccc2c1N	25.0	4.3	2.1	10.0	89.3*	44.0*	53.7*
COc1ccc(CCNC2CC(=O)N(CCc3ccccc3)C2=O)cc1 (configuration not stated)	-4.3	0.6	1.8	1.5	-1.3	/	/
N#Cc1c(N)n(-c2ccccc2N)c2nc3ccccc3nc12	4.0	-5.2	4.2	0.6	6.7	/	/
Cc1cc(COc2ccccc2)oc1C(=O)O	1.3	-1.3	2.4	-1.2	-2.7	/	/
O=C(CN1C(=O)S/C(=C/c2ccc(N3CCOCC3)cc2)C1=O)N1CCOCC1	15.1	7.1	1.6	9.3	40.3*	61.2*	72.7*
CC(=O)N1CCN(C(=O)c2ccc(NS(=O)(=O)c3ccc4c(c3)OCCO4)cc2)CC1	2.1	3.6	1.5	-1.1	-2.0	/	/
CCNC(=O)c1c(NC(=O)c2cc(-c3cc(C)cc(C)c3O)n[nH]2)sc2c1CCCC2	2.8	0.8	5.6	/	/	/	/
Cc1c(C(=O)N/N=C/c2ccc(-c3ccccc3[N+](=O)[O-])o2)sc(N)c1C#N	-3.0	0.2	-0.7	-2.7	7.2	/	/
CN1CCN(c2cc(N3CCN(C(=O)c4ccco4)CC3)c3c4c(onc24)-c2ccccc2C3=O)CC1	9.7	1.2	-1.8	-2.4	-9.4	/	/
COc1ccc(Cc2c(-c3cccc(Cl)c3)nc3ccc(Cl)cn23)c(C)c1	15.5	/	/	/	/	/	/
COc1ccc(Cl)cc1Nc1nc(-c2sc(NC(=O)c3ccccc3)nc2C)cs1	/	/	/	2.4	5.1	/	/
O=C(Nc1cc(F)cc(F)c1)c1ccc(NCCc2ccccc2)c([N+](=O)[O-])c1	115.5	0.6	-0.2	-0.3	67.5*	92.3*	101.6*
O=C(O)c1cc(C(=O)O)cc(-c2ccc(/C=c3/sc4nc5ccccc5n4c3=O)o2)c1	/	26.2	/	/	/	/	/
CCCCN1CC(COCc2ccccc2)Oc2cccc(OCc3ccc(OC)cc3)c2S1(=O)=O (configuration not stated)	-2.4	4.4	/	/	/	/	/
Cc1ccc(/C=C/c2nc3ccccc3s2)s1	8.5	11.6	-1.5	4.5	41.8*	42.6*	53.8*
COc1ccccc1-n1cc([C@@H]2C[C@H]3CN(c4ccccc4)C(=O)[C@]34CCCN24)cn1	64.7*	1.7	/	11.4	60.4*	46.6*	61.0*
O=C(/C=C/c1ccc([N+](=O)[O-])cc1)/C=C/c1ccco1	-23.5	/	2.0	4.7	26.8*	24.1	31.4*
CC(C)(C)/C(O)=C/c1nc2ccccc2[nH]c1=O	1.6	-1.6	5.4	4.6	0.1	/	/
COc1cc(/C=N/NC(=O)c2sc(N)c(C#N)c2C)ccc1O	2.1	0.7	4.4	7.8	54.2*	2.3	9.7
C=CCn1c(=O)/c(=C/c2ccc(Cl)cc2)s/c1=C(/C#N)c1nnc2n1CCCCC2	3.6	0.4	-4.2	-2.8	-3.6	/	/
NNc1nc2c(-c3ccc(F)cc3)nnn2c2ccccc12	25.4	-1.4	-1.8	5.5	29.2*	80.7*	91.5*
O=C(COc1coc(CN2CCCc3ccccc32)cc1=O)Nc1ccc([N+](=O)[O-])cc1	0.4	13.6	1.1	1.3	32.1*	10.3	16.9
N#Cc1c(N)n(-c2cccc(C(=O)O)c2)c2nc3ccccc3nc12	21.0	0.7	-5.8	7.1	35.9*	39.6*	49.4*
NC(=O)c1cc(S(=O)(=O)N2CCOCC2)ccc1Sc1ccccc1N	3.0	1.9	0.3	/	/	/	/
COc1ccccc1CNC(=O)CSc1ccc(-c2cccc([N+](=O)[O-])c2)nn1	-4.2	7.6	2.5	2.5	-3.5	/	/
SMILES	HNF4A DNA FP	CRFBP-R2 agonist	IDE act	IDE inh	TPT1 inhibitor	TPT1 inh confirm	RNase T1 counter
COc1ccc(NS(=O)(=O)c2cccc3ccccc23)cc1	1.4	0.3	6.1	-0.8	-1.0	/	/
COc1cc(/C=C2\SC(c3ccc(C)cc3)=NC2=O)cc(OC)c1O	31.8	0.0	-17.6	2.0	47.8*	66.5*	79.5*
Cc1cccc(-n2c(N)c(-c3nc4ccccc4n3C)c3nc4ccccc4nc32)c1	2.4	37.4	3.9	-0.5	26.0*	25.0*	36.1*
O=C(O)CCCNc1cc(N2CCN(C(=O)c3ccco3)CC2)c2noc3c2c1C(=O)c1ccccc1-3	12.2	7.7	0.2	4.6	95.7*	170.4*	141.1*
O=C(N/N=C/C=C/c1ccco1)c1ccncc1	5.2	-0.9	-2.6	0.1	-1.0	/	/
O=C(CNC(=O)c1[nH]cnc1C(=O)NC(c1ccccc1)c1ccccc1)OCc1ccccc1	-3.2	0.6	5.8	-2.6	3.0	/	/
O=C(COC(=O)CNS(=O)(=O)c1c(F)cccc1F)NC(=O)NC1CCCCC1	1.6	-1.2	1.3	-4.1	/	/	/
Cc1ccc(S(=O)(=O)Nc2cc3c4c(c2)CCC(=O)N4CCC3)cc1	2.5	0.9	2.5	-8.1	-1.5	/	/
NC(=O)c1cc(Cl)ccc1OCC(=O)NC1CC1	3.6	-0.3	1.8	-2.4	/	/	/
CCOC(=O)C1=CCC(c2ccccc2)N(S(=O)(=O)c2ccc(C)cc2)[C@H]1CC (some centres not stated)	8.1	/	/	/	/	/	/
C=CCn1c(COc2ccc(Cl)cc2)nnc1SCC(=O)c1c(N)n(C)c(=O)n(C)c1=O	-1.9	0.0	-4.1	4.1	-2.8	/	/
COc1cc(C=C2C(=O)C=CC2=O)ccc1O	-9.9	/	/	/	/	/	/
Cc1nnc(N2CCC(C(=O)N3CCCCC3)CC2)c2nn(-c3ccc(Cl)cc3)c(C)c12	5.7	-0.8	1.0	4.8	0.2	/	/
CC1CCCc2sc3ncn(N)c(=N)c3c21 (configuration not stated)	2.0	-0.9	3.8	3.8	60.7*	15.7	22.2*
CN(C)c1ccc(/C=C/c2nc3ccccc3s2)cc1	36.3*	65.0*	-3.6	14.1	110.9*	113.3*	114.1*
COc1cc(/C=C2\CC/C(=C\c3cc(OC)c(OC)c(OC)c3)C2=O)cc(OC)c1OC	-0.4	-0.1	2.3	0.7	39.0*	48.3*	56.7*
N#C/C(=C\c1ccc(O)c(O)c1)C(=O)N1CCc2ccccc21	2.2	5.5	-7.2	4.8	36.5*	46.0*	50.8*
O=C(O)CC/C(=N\Nc1ccc([N+](=O)[O-])cc1)c1ccccc1	11.5	0.9	1.6	2.1	33.9*	45.7*	58.6*
N#C/C(=C/c1ccc(N2CCOCC2)o1)C(=O)NC1CCCCC1	172.4	50.2*	-36.3	9.5	156.1*	173.2*	165.9*
COCCN(C(=O)COC(=O)c1ccc2[nH]c(C)c(C)c2c1)c1c(N)n(Cc2ccccc2)c(=O)[nH]c1=O	11.0	-0.1	3.4	-6.0	27.9*	59.9*	70.9*
